Where “and” joins values, the source holds several entries; their conditions need not be identical. Equal values may be shown once. Over roughly 5,300 compounds, “PER2::LUC luminescence relative to vehicle control” has its median near 0.96; the highest 2% begin near 1.3. The list comes from a sample in which the highest values are over-represented; it also holds similar structures and randomly drawn compounds.
System: mPer2Luc MEF
Assay: PER2::LUC luminescence relative to vehicle control (fold of vehicle); higher = higher PER2::LUC reporter signal
Details: 10 µM
Procedure, shortened: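 Mouse embryonic fibroblasts carrying the mPer2Luc reporter were seeded at ~3000 cells per well in 384-well plates, 48 h before compounds from commercial libraries were added at 10 μM. Cells were grown in DMEM with 10% FBS at 37 °C and 5% CO2. Luminescence was read with the ONE-Glo luciferase assay system 24 h and 30 h after treatment, followed by an alamarBlue viability assay. The value is PER2::LUC luminescence as fold of vehicle control.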

Row | SMILES | PER2::LUC luminescence (time after treatment 24 h) | PER2::LUC luminescence (time after treatment 30 h)
1 | COc1ccc(C(=O)c2ccc(C)cc2)c(O)c1 | 1.02 and 1.29 | 1.55 and 1.57
2 | COc1ccc(C[C@H]2c3cc(OC)c(OC)cc3CC[N+]2(C)C)cc1OC | 0.944 | 0.889
3 | COc1cc(N(C)CCN(C)C)c(N)cc1Nc1nccc(-c2cn(C)c3ccccc23)n1 | 0.57 | 0.54
4 | CN(CCCNC(=O)c1ccc2nc3c(c(Cl)c2c1)CCCC3)Cc1ccccc1 | 0.848 | 0.958
5 | COc1cc(/C=C/c2ccc(O)cc2)cc(OC)c1 | 1.03 | 0.93
6 | O=C(O)/C=C/c1ccc(-c2ccc(O)c(C34CC5CC(CC(C5)C3)C4)c2)cc1 | 0.735 | 0.721
7 | COc1cc(NC(=O)c2ccccn2)ccc1Cl | 1.13 | 1.38
8 | C=CCSSSCC=C | 1.32 | 1.05
9 | CCCN(CCC)S(=O)(=O)c1ccc(C(=O)O)cc1 | 0.832 | 0.861
10 | CCCCC(CC)COC(=O)C(C#N)=C(c1ccccc1)c1ccccc1 (stereo not given) | 1.01 and 1.15 | 1.08 and 1.14
11 | COc1ccc2c(=O)c(CC(=O)O)coc2c1 | 0.908 | 0.978
12 | Cc1ccc(O)c(N=Nc2ccccc2)n1 | 1.05 | 0.998
13 | CC(=O)Nc1ccc(C(=O)Nc2ccccc2N)cc1 | 0.744 | 0.677
14 | c1cc(NC2CCNCC2)nc(-c2cnc3ccccn23)c1 | 0.506 | 0.487
15 | O=Cc1ccc2cccc(O)c2n1 | 1.1 | 0.962
16 | O=c1cc(-c2ccccc2)oc2cc(O)c(O)cc12 | 1.41 | 1.47
17 | COc1cc2ncnc(Nc3cccc(Cl)c3)c2cc1OC | 0.991 and 0.715 | 0.978 and 0.705
18 | CC(=O)Nc1ccc(OC(=O)c2ccccc2O)cc1 | 0.934 | 1.02
19 | COc1ccc2c(=O)c(OC)c(-c3ccccc3)oc2c1 | 0.767 | 0.809
20 | O=C(O[C@H]1[C@H](Oc2ccccc2COC(=O)C2(O)C=CCCC2=O)O[C@H](CO)[C@@H](O)[C@@H]1O)c1ccccc1 (stereo not given in full) | 0.824 | 0.676
21 | N[C@@H](CCS(=O)O)C(=O)O | 0.964 | 0.944
22 | O=C(/C=C/c1ccc(O)c(O)c1)O[C@@H]1C[C@](O)(C(=O)O)C[C@@H](O)[C@H]1O | 1.8 | 1.28
23 | COc1cc(OC)c2c(=O)cc(-c3ccccc3)oc2c1 | 1.01 | 1.12
24 | CCOc1ccccc1C(N)=O | 1.03 and 0.951 | 0.986 and 0.793
25 | OCc1ccc(-c2ccc(-c3ccc(CO)s3)o2)s1 | 1.48 | 1.62
26 | O=C(O)c1ccc2cc(-c3ccc(O)c(C45CC6CC(CC(C6)C4)C5)c3)ccc2c1 | 1.59 | 1.63
27 | CC1=C(/C=C/C(C)=C/C=C/C(C)=C/C(=O)Nc2ccc(O)cc2)C(C)(C)CCC1 | 0.452 and 1.09 | 0.603 and 1.06
28 | Cn1ccc2cc(NC(=O)Nc3cccnc3)ccc21 | 1.15 | 0.855
29 | Cc1cccc(/C=C/c2ccccc2)n1 | 1.35 | 1.16
30 | CC(=O)OC[C@@]1(O)C[C@@]23CC[C@@H]4c5ccoc5CC[C@@]4(C)[C@@H]2CC[C@@H]1C3 | 1.05 | 1.06

Source: the supplement of paper PMC9334596
